A selection: hits, their analogues and other compounds. The true share with any hit is near 28%.
CYP2C19 inh – human CYP2C19 inhibition; P33261; CYP2C19 Supersomes, luciferin-H EGE luminescence, 30 min; inhibition, % at 5 µM; actives 21% (n = 96,000); AID 778;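 active means CYP2C19 inhibition above a set limit at 5 µM in the primary screen, cut at about 50% in these data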;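 further: plate controls were negative control wells for no effect and 2.5 mM tranylcypromine positive control for full effect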
CYP2C9 activ – CYP2C9 (human) activation; recombinant CYP2C9, luciferin-H conversion, luminescence; hits give high values; factor 1 = untreated enzyme, 0 = blocked; AID 1024; activation factor at 5 µM; P11712; actives 1.4% (n = 96,000);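 active means activation factor of 2 or more for CYP2C9 at a 5 µM dose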;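 further: 0 = sulfaphenazole-blocked wells and 1 = vehicle-only wells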
Target sequence (P11712 whole entry, looked up): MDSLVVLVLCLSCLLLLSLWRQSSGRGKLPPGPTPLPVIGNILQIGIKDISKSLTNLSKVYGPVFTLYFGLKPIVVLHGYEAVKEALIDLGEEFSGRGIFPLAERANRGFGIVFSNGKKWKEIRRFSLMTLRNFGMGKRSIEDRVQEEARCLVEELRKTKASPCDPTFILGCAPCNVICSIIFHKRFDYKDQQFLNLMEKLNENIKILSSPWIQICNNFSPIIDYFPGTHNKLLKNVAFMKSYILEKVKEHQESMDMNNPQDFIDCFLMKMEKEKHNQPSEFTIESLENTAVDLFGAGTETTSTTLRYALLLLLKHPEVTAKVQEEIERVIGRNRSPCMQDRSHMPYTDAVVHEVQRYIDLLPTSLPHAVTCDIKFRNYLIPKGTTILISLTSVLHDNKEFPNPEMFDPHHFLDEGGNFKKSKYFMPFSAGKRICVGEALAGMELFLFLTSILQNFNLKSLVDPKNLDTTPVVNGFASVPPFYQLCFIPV
Pyk2 oligo antag – antagonists of human Pyk2 oligomerization; Q14289; Q293 cells, Pyk2 FERM NanoBiT luminescence; hits give low values; z-score (the deposit names both 25 µM and 10 µM); actives 0.83% (n = 99,000); AID 1347419;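 active means Z-score of -3 or lower, scaled per plate to the spread of control and sample wells; inactive means z-score above -3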;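 further: negative z-score means lost luminescence so less FERM oligomerization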
CYP2C9 inhib – blocks human cytochrome P450 2C9. P11712. CYP2C9 Supersomes, luciferin-H conversion, luminescence. inhibition, % at 5 µM. actives 20% (n = 96,000);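 active means blocking of liver enzyme CYP2C9 beyond about 50% at 5 µM, limit read from the data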
CYP2C19 act – increases human CYP2C19 enzyme activity; P33261; recombinant CYP2C19, luciferin-H EGE luminescence; hits give high values; 0 = fully inhibited enzyme, 1 = untreated enzyme; activation factor at 5 µM; 96,000 tested, under 10 active;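 active means activation factor of at least 2 at 5 µM in the primary screen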;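 further: 0 = wells with 2.5 mM tranylcypromine and 1 = vehicle-only wells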
Starred values were filed as active, the others as inactive; x = no result given.

SMILES	CYP2C19 inh	CYP2C9 activ	Pyk2 oligo antag	CYP2C9 inhib	CYP2C19 act
Cc1ccc(S(=O)(=O)Nc2nc3ccc(S(C)(=O)=O)cc3s2)cc1	29	0	0.37	98*	0.7
COc1cc(S(=O)(=O)n2nc(C)cc2C)c(OC)cc1Cl	83*	0.7	0.31	29	0.2
N#Cc1ccsc1NC(=O)CSc1ncn[nH]1	20	0.7	-0.13	28	0.8
Cc1nn(C(C)C(=O)N2CCc3ccccc3C2)c(=O)c2cc3occc3n12 (stereo not drawn)	52*	1	0.79	4	0.5
O=C(O)C(CCCCN1C(=O)c2ccccc2C1=O)N1C(=O)c2ccccc2C1=O (stereo not drawn)	2	0.7	0.45	35	1
O=C(CSc1nnc2scc(-c3ccc(Cl)cc3)n12)NCc1ccco1	56*	0.6	-0.3	38	0.4
CCn1c(=O)cc(SCC(=O)Nc2ccc3c(c2)OCCO3)c2ccccc21	61*	2*	-2	-101	0.4
CCC(C)N1C(=O)CCC1C(=O)NCc1ccc2c(c1)OCO2 (stereo not drawn)	0	1	x	0	1
COc1ccc(OC)c(-c2nc3c(C)n[nH]c(=O)c3[nH]2)c1	4	0.9	-0.88	10	1
CCC(=O)Nc1nc2ccc(S(C)(=O)=O)cc2s1	x	x	2.8	x	x
Cc1cccc2cc3c(N)c(C(=O)Nc4ccc(N5CCOCC5)cc4)sc3nc12	33	0.6	-3.4*	36	0.7
CC1(C)Cc2c(C#N)c(N3CCCC3)nc(-c3ccco3)c2CO1	51*	0.1	x	91*	0.5
Cc1cc(NC(=O)C2CC(=O)OC2c2ccccc2)no1 (stereo not drawn)	52*	0.9	2.6	12	0.5
CC(C)CNc1nc(=S)nc(N(C)C)[nH]1	15	1	0.88	5	0.8
O=C(Nc1ccccc1SCC1CSc2nc3ccccc3c(=O)n21)c1ccccc1Cl (stereo not drawn)	43	0.8	-0.61	16	0.6
CCn1c(SCC(=O)Nc2ccccc2C(=O)OC)nnc1-c1ccc(N)cc1	98*	0.8	-1	16	0
CC(C)OC(=O)CC(=O)CSc1nc2c(cc1C#N)CCCCCC2	47	0.4	-0.85	63*	0.5
CCOC(=O)c1c(C=O)c(C)n(Cc2ccccc2)c1C	49	0.3	-1.9	70*	0.5
Cc1onc(-c2c(F)cccc2Cl)c1C(=O)NCc1ccccn1	56*	0.7	0.68	32	0.4
CC1(C)CC(=O)C=C(NCCc2ccc(S(N)(=O)=O)cc2)C1	1	1.1	0.31	-9	1
CCOC(=O)c1c(-c2ccccc2)oc2ccc(OC)cc12	52*	0.3	0.5	65*	0.5
CCCOC(=O)CSc1nc(N)c(C#N)c(CC)c1C#N	25	1	-0.88	4	0.8
FC(F)(F)c1cccc(N2CCN(CC3CC=CCC3)CC2)c1 (stereo not drawn)	80*	1.1	0.28	-12	0.2
Cc1ccccc1N1CCN(Cc2cccc(C(=O)O)c2)CC1	-19	1.2	1.4	-18	1.2
Cc1cc(C)cc(N2C(=O)CSC2c2cccs2)c1 (stereo not drawn)	58*	1.2	-0.14	-17	0.4
SMILES	CYP2C19 inh	CYP2C9 activ	Pyk2 oligo antag	CYP2C9 inhib	CYP2C19 act
CS(=O)(=O)NCCCNc1c(Cl)cccc1[N+](=O)[O-]	27	1.1	-1.3	-14	0.7
CC(=O)CCn1c(=O)n(CCC(C)=O)c(=O)n(CCC(C)=O)c1=O	x	x	-0.75	x	x
CC(=O)Nc1cccc(NC(=O)C2CC(=O)N(c3ccc(C)cc3)C2)c1 (stereo not drawn)	72*	0.3	0.09	68*	0.3
COc1ccc(/C=C2\SC(=O)N(CCNC(=O)Cn3cnnn3)C2=O)cc1	54*	0.3	1.2	70*	0.5
CC(=O)[C@@H]1[C@@H]2C(=O)N(C3CCCCC3)C(=O)[C@@H]2C2c3ccccc3C=CN21 (stereo partly drawn)	0	0.9	x	13	1
CCC(=O)N1Cc2ccccc2-c2ccccc2C1=O	27	0.9	x	8	0.7
O=C(Nc1cc(C(F)(F)F)ccc1N1CCOCC1)C1Cc2ccccc2CN1C(=O)c1ccco1 (stereo not drawn)	90*	0	-0.54	96*	0.1
COc1cc(Cn2ccnc2)c(OC)cc1Cn1ccnc1	78*	0.3	0.89	73*	0.2
O=C(CSc1nnc(-c2ccco2)o1)NC1CC2CCC1C2 (stereo not drawn)	56*	0.8	2	18	0.4
Cc1ccc(-c2cc(C(=O)NN=C3CCCC3)c3ccccc3n2)cc1	16	0.7	-0.15	25	0.8
O=C(CN1CCN(c2ncc(C(F)(F)F)cc2Cl)CC1)NCCNc1ncc(C(F)(F)F)cc1Cl	-2	1	0.57	0	1
CC(C)c1nc(-c2c(N)n(C)c(=O)n(C)c2=O)sc1C(=O)C(C)(C)C	76*	1	0.93	-1	0.2
Cc1ccccc1S(=O)(=O)c1c(C)cc(C)n(C(C)C)c1=O	47	0.9	0.45	7	0.5
COCC(C)n1c(C)cc(C(=O)CN2C(=O)NC(Cc3c[nH]c4ccccc34)C2=O)c1C (stereo not drawn)	41	0.5	-0.53	46	0.6
CCc1ccc(OCC(=O)Nc2cc(S(=O)(=O)CC)ccc2O)cc1	3	0.2	-0.52	79*	1
CCOC(=O)c1c(C)[nH]c(C)c1C(=O)COC(=O)/C=C/c1cccc(Cl)c1	x	x	0.94	x	x
Cc1ccnc2nc(C(=O)NCCc3ccc(F)cc3)nn12	15	1.2	-0.02	-22	0.8
CCN(CC)CC(C(=O)N(CC)CC)P(=O)(c1ccccc1)c1ccccc1 (stereo not drawn)	-10	1.1	0.94	-6	1.1
CC(C)c1ccccc1OCC(=O)NCC(c1cccs1)N1CCOCC1 (stereo not drawn)	68*	0.8	-1.6	19	0.3
COc1cccc(-n2nnnc2SCC(=O)Nc2cccc(NC(C)=O)c2)c1	38	0.5	0.33	50*	0.6
CCCCCCNS(=O)(=O)c1nc2nc(C)cc(C)n2n1	49	1.8	x	-81	0.5
O=C(CSc1nnc(C2CC2)n1Cc1ccccc1)N1CCN(S(=O)(=O)c2ccccc2)CC1	39	0.5	-0.14	46	0.6
CCCC(=O)Nc1cccc(C(=O)Nc2nccs2)c1	20	0.4	-0.51	55*	0.8
COc1cc(OC)cc(C(=O)NCC(=O)N2CCC(C)CC2)c1	x	x	-0.22	x	x
CCCn1c(SCC(=O)Nc2ccccc2-c2ccccc2)nnc1-c1ccoc1C	82*	0.1	-0.22	87*	0.2
O=C(CSc1nc2ccc([N+](=O)[O-])cc2[nH]1)c1ccc2ccccc2c1	28	0.5	1.1	54*	0.7
CSCCC(NC(=O)c1ccco1)C(=O)OCC(=O)Nc1sccc1C#N (stereo not drawn)	55*	0.2	x	78*	0.4
Cc1ccc(/C=N/N2CCN(Cc3cccc4ccccc34)CC2)o1	12	1.3	0.82	-33	0.9
CC(NC(=O)Nc1cccc([N+](=O)[O-])c1)(C(F)(F)F)C(F)(F)F	20	0.8	0.22	20	0.8

Screens deposited in PubChem by Sanford-Burnham Center for Chemical Genomics.
